Reference: PubChem BioAssay (NCI)
This is part of a sample that, as a whole, favours compounds with a hit. Of some 83,000 tested, about 20% had one in any assay.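 Note: values are percent growth. 100 is the growth of untreated cells, values between 100 and 0 indicate rising inhibition; between -100 and 0 indicates cell death.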 Activity calls are given as the source filed them. Rule for the calls: active = growth percent below 10; inactive = the rest.

Tests used:
Test in all cases: NCI-60 one-dose screen, 48 h (100 = growth as untreated, 0 = no growth, -100 = all killed)
Conditions in all cases: 10 µM unless noted
HCT-15 colon = system: HCT-15 colon
HT29 colon = system: HT29 colon
SNB-75 CNS = system: SNB-75 CNS
SNB-19 CNS = system: SNB-19 CNS
U251 CNS = system: U251 CNS
PC-3 prostate = system: PC-3 prostate
SK-MEL-5 melanoma = system: SK-MEL-5 melanoma
LOX IMVI melanoma = system: LOX IMVI melanoma
SK-MEL-28 melanoma = system: SK-MEL-28 melanoma
UACC-62 melanoma = system: UACC-62 melanoma

Measured: growth

CC[C@]12C=CCN3CC[C@]4(C(=C(C(=O)OC)C1)Nc1cc(OC)c(OC(C)=O)cc14)[C@@H]32
active: HT29 colon 0.643% | U251 CNS 3.52% | SK-MEL-5 melanoma -33.4% | LOX IMVI melanoma -24%
inactive: HCT-15 colon 21% | SNB-75 CNS 50.6% | SNB-19 CNS 32.2% | PC-3 prostate 22.5%

Brc1ccc2c(c1)c(-c1nc(-c3c[nH]c4ncccc34)cs1)cn2CCN1CCOCC1
inactive: HCT-15 colon 35.5% | HT29 colon 57.8% | SNB-75 CNS 56.4% | SNB-19 CNS 71.6% | U251 CNS 52.8% | PC-3 prostate 30.3% | SK-MEL-5 melanoma 51.3% | LOX IMVI melanoma 66.7% | SK-MEL-28 melanoma 94.5%

ClCCN(CCCl)c1ccc(-n2cnc3c(Cl)ncnc32)cc1
inactive: HT29 colon 12.7% | SNB-75 CNS 26.1% | SNB-19 CNS 79.2% | U251 CNS 32.8% | PC-3 prostate 64.1% | SK-MEL-5 melanoma 86.3% | UACC-62 melanoma 31.5%
active: HCT-15 colon -26.7% | SK-MEL-28 melanoma -10.5%

c1ccc(COc2ccc3[nH]cc(CCN(Cc4ccccc4)Cc4ccccc4)c3c2)cc1
inactive: HCT-15 colon 47.2% | HT29 colon 83.5% | SNB-75 CNS 89.2% | SNB-19 CNS 104% | U251 CNS 81.6% | PC-3 prostate 57.7% | SK-MEL-5 melanoma 88.3% | LOX IMVI melanoma 81.8% | SK-MEL-28 melanoma 104%

CC[C@H](C)[C@H](NC(=O)[C@H]1CCCCN1C)C(=O)N(C)[C@H](C[C@@H](OC(C)=O)c1nc(C(=O)NC23CC(C(=O)OC)(C2)C3)cs1)C(C)C
active: HCT-15 colon 6.1% | HT29 colon -9.84% | U251 CNS 6.7% | SK-MEL-5 melanoma -65.7% | LOX IMVI melanoma 4.9%
inactive: SNB-75 CNS 15% | SNB-19 CNS 29% | UACC-62 melanoma 44.3% | SK-MEL-28 melanoma 60.8%

O=C(CC1(O)C(=O)N(Cc2ccccc2)c2ccc(Cl)cc21)c1ccc(C(=O)NCC2CCC3(CC2)OOC2(CCCCC2)OO3)cc1 (configuration not stated)
active: HCT-15 colon -14.1% | HT29 colon -69.7% | SNB-75 CNS -61.7% | U251 CNS -81.8% | PC-3 prostate -54.3% | LOX IMVI melanoma -78.5%
inactive: SNB-19 CNS 30.9% | UACC-62 melanoma 53% | SK-MEL-28 melanoma 58.5%

CCC1CC(O)c2c(O)c3c(c(O)c2C1O)C(=O)c1cccc(O)c1C3=O (configuration not stated) (tested in a mixture with another compound)
active: HCT-15 colon -20.2% | HT29 colon -24.6% | SNB-75 CNS -93.5% | SNB-19 CNS -16.4% | U251 CNS -12.2% | PC-3 prostate -33.4% | UACC-62 melanoma -71.7% | LOX IMVI melanoma -28.1%

O=C(Nc1ccc(Cl)cc1)Nc1nccs1
active: SNB-75 CNS 1.2%
inactive: HCT-15 colon 33% | HT29 colon 10.7% | SNB-19 CNS 64.9% | U251 CNS 22.3% | SK-MEL-5 melanoma 31.2% | UACC-62 melanoma 50.3% | LOX IMVI melanoma 46.3% | SK-MEL-28 melanoma 50.5%

COC(=O)[C@@H](C)C[C@H](Cc1ccccc1)NC(=O)c1csc([C@@H](C[C@H](C(C)C)N(C)C(=O)[C@@H](NC(=O)C23CC(NC(C)=O)(C2)C3)C2CC2)OC(C)=O)n1
inactive: HCT-15 colon 92% | HT29 colon 20.9% | SNB-75 CNS 14% | SNB-19 CNS 65.3% | U251 CNS 33.1% | PC-3 prostate 44.4% | SK-MEL-5 melanoma 30.5% | LOX IMVI melanoma 31.7% | SK-MEL-28 melanoma 61.3%

CC1(C)C(C(=O)c2cn(CCCCF)c3ccccc23)C1(C)C
inactive: HCT-15 colon 91.9% | HT29 colon 48.8% | SNB-75 CNS 96% | SNB-19 CNS 104% | U251 CNS 86% | SK-MEL-5 melanoma 92.1% | UACC-62 melanoma 88.4% | LOX IMVI melanoma 92.9% | SK-MEL-28 melanoma 116%

CC(=O)c1ccc(C(=O)NCC2CCC3(CC2)OOC2(CCCCC2)OO3)cc1
inactive: HCT-15 colon 82.5% | HT29 colon 83.4% | SNB-75 CNS 99.8% | SNB-19 CNS 96.9% | U251 CNS 64.4% | PC-3 prostate 71% | UACC-62 melanoma 80.9% | LOX IMVI melanoma 35.3% | SK-MEL-28 melanoma 95.5%

CCn1c2ccccc2c2cc(C(=O)c3ccc(C)c4ccccc34)ccc21
inactive: HCT-15 colon 15.7% | SNB-75 CNS 51% | SNB-19 CNS 20.7% | U251 CNS 10.3% | PC-3 prostate 18.7% | SK-MEL-28 melanoma 17.9%
active: HT29 colon -7.41% | UACC-62 melanoma 1.49% | LOX IMVI melanoma 1.21%

O=C(O)C1C(C(=O)O)C2(Cl)C(Cl)=C(Cl)C1(Cl)C2(Cl)Cl.[Hg] (configuration not stated)
inactive: HCT-15 colon 87% | HT29 colon 82.2% | SNB-75 CNS 86.6% | SNB-19 CNS 96.9% | U251 CNS 44.7% | PC-3 prostate 76.2% | SK-MEL-5 melanoma 85.3% | SK-MEL-28 melanoma 96.7%

O=C(CC1(O)C(=O)Nc2ccc(Cl)cc21)c1ccc(C(=O)NCC2CCC3(CC2)OOC2(CCCCC2)OO3)cc1 (configuration not stated)
inactive: HCT-15 colon 49.1% | HT29 colon 15.1% | SNB-19 CNS 30.3% | UACC-62 melanoma 50.7% | LOX IMVI melanoma 32.3% | SK-MEL-28 melanoma 69.2%
active: SNB-75 CNS -3.77% | U251 CNS -54.2% | PC-3 prostate -34.2%

Cn1cc(-c2csc(-c3cn(CCCCN4CCCCC4)c4ccc(F)cc34)n2)c2cccnc21
inactive: HCT-15 colon 76% | SNB-75 CNS 68.8% | SNB-19 CNS 87.1% | U251 CNS 80.7% | PC-3 prostate 68.4% | LOX IMVI melanoma 75.9%
active: HT29 colon -73.5% | SK-MEL-5 melanoma -100% | SK-MEL-28 melanoma -78.2%

NC(=O)CNc1ccc([As]=[As]c2ccc(NCC(N)=O)cc2)cc1 (configuration not stated)
inactive: HCT-15 colon 44.1% | HT29 colon 38.9% | SNB-75 CNS 24.5% | SNB-19 CNS 48.6% | U251 CNS 12% | SK-MEL-5 melanoma 23.7% | UACC-62 melanoma 26.1% | LOX IMVI melanoma 26.2% | SK-MEL-28 melanoma 74.6%

O=C(CC1(O)C(=O)Nc2ccccc21)c1ccc(C(=O)NCC2CCC3(CC2)OOC2(CCCCC2)OO3)cc1 (configuration not stated)
inactive: HCT-15 colon 79.9% | HT29 colon 82.1% | SNB-75 CNS 82.1% | SNB-19 CNS 86.4% | U251 CNS 63.6% | PC-3 prostate 50.8% | UACC-62 melanoma 63.4% | LOX IMVI melanoma 57.3% | SK-MEL-28 melanoma 86.4%

Cn1cc(-c2csc(-c3cn(CCN4CCOCC4)c4ccc(F)cc34)n2)c2cccnc21
active: PC-3 prostate 1.07% | SK-MEL-5 melanoma -28.8%
inactive: HCT-15 colon 19.6% | HT29 colon 40.1% | SNB-75 CNS 51.1% | SNB-19 CNS 49.2% | U251 CNS 36.9% | LOX IMVI melanoma 27.9% | SK-MEL-28 melanoma 40.5%

C[C@@]12CC[C@@H](O)C[C@@H]1CC[C@H]1[C@H]2CC[C@@]2(C)[C@H](c3ccc(=O)oc3)CC[C@@]12O
active: HCT-15 colon -79.7% | HT29 colon -67.5% | SNB-75 CNS -85% | SNB-19 CNS -99.8% | U251 CNS -81.3% | SK-MEL-5 melanoma -68.6% | UACC-62 melanoma -71% | LOX IMVI melanoma -74.9% | SK-MEL-28 melanoma -43%

O=C(CC1(O)C(=O)N(Cc2ccccc2)c2ccc(Br)cc21)c1ccc(C(=O)NCC2CCC3(CC2)OOC2(CCCCC2)OO3)cc1 (configuration not stated)
inactive: SNB-75 CNS 15% | SNB-19 CNS 56.1% | UACC-62 melanoma 80.7% | SK-MEL-28 melanoma 77.4%
active: HCT-15 colon 2.73% | HT29 colon -65.5% | U251 CNS -85.4% | PC-3 prostate -36.3% | LOX IMVI melanoma -79.7%

CC(=O)Nc1nc2c(s1)CC[C@@]1(C)C2=CC[C@H]2[C@@H]3CC[C@H](O)[C@@]3(C)CC[C@@H]21
inactive: HCT-15 colon 29.5% | HT29 colon 20.8% | SNB-75 CNS 54.5% | SNB-19 CNS 62.1% | U251 CNS 48.5% | SK-MEL-5 melanoma 53.7% | UACC-62 melanoma 34.9% | LOX IMVI melanoma 53.6% | SK-MEL-28 melanoma 56.4%

CC[C@H](C)[C@@H]1OC(=O)C(C)(C)[C@H](O)[C@H](Cc2ccccc2)OC(=O)[C@H](C(C)C)OC(=O)[C@@H](NC(=O)c2cccc(NC=O)c2O)[C@@H](C)OC1=O
inactive: HCT-15 colon 36.2% | HT29 colon 48.4% | SNB-75 CNS 63.9% | SNB-19 CNS 49.5% | U251 CNS 41.2% | PC-3 prostate 43.9% | LOX IMVI melanoma 38.1%

O=C(CC1(O)C(=O)Nc2ccc(Br)cc21)c1ccc(C(=O)NCC2CCC3(CC2)OOC2(CCCCC2)OO3)cc1 (configuration not stated)
inactive: HCT-15 colon 54.2% | HT29 colon 47.2% | SNB-75 CNS 64.6% | SNB-19 CNS 61.4% | U251 CNS 11.8% | PC-3 prostate 38.9% | UACC-62 melanoma 54.6% | LOX IMVI melanoma 32.6% | SK-MEL-28 melanoma 73.3%

C/C(=C\c1ccn(-c2ccc(N)cc2C(F)(F)F)n1)[C@@H]1C[C@@H]2O[C@]2(C)CCC[C@H](C)[C@H](O)[C@@H](C)C(=O)C(C)(C)[C@@H](O)CC(=O)O1
inactive: HCT-15 colon 14% | HT29 colon 10.5% | SNB-19 CNS 21.5% | U251 CNS 13.3% | PC-3 prostate 15.4% | UACC-62 melanoma 27.7% | LOX IMVI melanoma 26.4% | SK-MEL-28 melanoma 63.2%
active: SNB-75 CNS -7.43%

O=C(CC1(O)C(=O)N(Cc2ccccc2)c2ccc(F)cc21)c1ccc(C(=O)NCC2CCC3(CC2)OOC2(CCCCC2)OO3)cc1 (configuration not stated)
inactive: SNB-19 CNS 16.8% | SK-MEL-28 melanoma 51.5%
active: HCT-15 colon -14.3% | HT29 colon -70.2% | SNB-75 CNS -62.1% | U251 CNS -80.1% | PC-3 prostate -58.8% | UACC-62 melanoma -12.5% | LOX IMVI melanoma -84.5%

O=[N+]([O-])c1ccc(OP(=O)(CCl)N(CCCl)CCCl)cc1 (configuration not stated)
inactive: HCT-15 colon 90.3% | HT29 colon 86.8% | SNB-75 CNS 77.7% | SNB-19 CNS 111% | U251 CNS 96.1% | SK-MEL-5 melanoma 107% | UACC-62 melanoma 104% | LOX IMVI melanoma 98.4% | SK-MEL-28 melanoma 106%

CC(C)=CC1C(C(=O)OCc2cccc(Oc3ccccc3)c2)C1(C)C (configuration not stated)
inactive: HCT-15 colon 98.9% | HT29 colon 86.5% | SNB-75 CNS 115% | SNB-19 CNS 98.4% | U251 CNS 98.6% | PC-3 prostate 92.8% | UACC-62 melanoma 78.4% | SK-MEL-28 melanoma 119%
